The list is not random: actives were taken first. Their share in the collection is about 2.4%.
Cruzain inh noDet: qHTS Assay for Promiscuous and Specific Inhibitors of Cruzain (without detergent) | Potency, µM, most hits filed as inhibitors | Cruzipain (Trypanosoma cruzi), P25779 | purified cruzain, Z-FR-AMC fluorescence, no detergent | 2.3% of 200,000 active; further: nearly all actives have a fitted effect of over 40% in size
Target sequence (P25779 123-467 limits assumed): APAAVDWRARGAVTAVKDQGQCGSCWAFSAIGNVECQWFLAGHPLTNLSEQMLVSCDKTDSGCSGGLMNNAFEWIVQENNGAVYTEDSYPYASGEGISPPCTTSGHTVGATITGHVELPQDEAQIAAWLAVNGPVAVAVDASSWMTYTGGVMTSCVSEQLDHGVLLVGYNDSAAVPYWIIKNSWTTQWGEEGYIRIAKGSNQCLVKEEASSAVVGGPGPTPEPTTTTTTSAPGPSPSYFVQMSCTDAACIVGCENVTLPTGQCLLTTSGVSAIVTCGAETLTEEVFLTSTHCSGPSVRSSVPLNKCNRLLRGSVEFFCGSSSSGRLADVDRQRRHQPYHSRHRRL
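Purified cruzain at 1.5 nM, pre-incubated 15 min with compound at room temperature in 100 mM sodium acetate pH 5.5, 5 mM DTT, 0.00005% Triton X-100. Reaction started with 2 uM Z-FR-AMC; AMC fluorescence increase over 60 s gives rate.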
Cruzain Triton: qHTS Assay for Promiscuous and Specific Inhibitors of Cruzain (with detergent). 0.43% of 200,000 active. Potency, µM, actives largely listed as inhibitors. Cruzipain (Trypanosoma cruzi), P25779. purified cruzain, Z-FR-AMC fluorescence, 0.01% Triton; further: nearly all actives have a fitted effect of over 40% in size
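Z-FR-AMC hydrolysis (2 uM substrate) by cruzain (1.5 nM) monitored kinetically at ex 360/em 450 nm after 15 min room-temperature compound exposure; 0.01% Triton X-100, pH 5.5, 5 mM DTT.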
Hits are given with their value; n = inactive; u = inconclusive. The call rests on the fitted dose curve; in most records, active means well fitted curve in the direction sought with a large enough effect; inconclusive means small, poorly fitted or top-dose-only effect, or another doubt; inactive means no such curve, though single readings can be large; an effect the other way counts as inactive or inconclusive.

SMILES	Cruzain inh noDet	Cruzain Triton
COc1cc(/C=C(/C#N)c2ccc(C)cc2)ccc1Oc1ccc([N+](=O)[O-])cn1	25µM	n
COc1ccc(Nc2oc(COc3ccccc3F)nc2C#N)cc1	25µM	n
CNC(=O)c1cc2c(=O)n3cccc(C)c3nc2n(C(C)C)c1=N	u	25µM
Cc1ccc2cc(CN(Cc3cccs3)Cc3nnnn3C(C)(C)C)c3nnnn3c2c1	n	n
CCc1ccc(/C=C2/SC(=S)N(CC(=O)Nc3nc4ccccc4s3)C2=O)cc1	3.2µM	n
O=C(Nc1ccc2c(c1)oc1ccccc12)c1ccc2c(c1)OCO2	u	n
Cc1ccc2c(c1)C(c1ccccc1)N(C(=O)c1ccc(S(=O)(=O)N3CCCC3)cc1)CC(=O)N2 (configuration not stated)	n	n
Cc1cn2c(=O)cc(COc3ccc(C(C)(C)C)cc3)nc2s1	n	n
Cn1nnnc1SCCCNCc1ccccc1OCc1ccccc1F	n	n
COc1ccccc1CNc1ccc(-c2nc(-c3ccco3)no2)cc1[N+](=O)[O-]	u	n
CCCCCCSc1nc(N)c2c3c(sc2n1)CCCC3C (configuration not stated)	n	n
Cc1ccc(Cn2cc(/C=N/Nc3ccc([N+](=O)[O-])cn3)c3ccccc32)cc1	6.3µM	n
CCSC1=NC2(CCN(C(=O)NC3CCCCC3)CC2)N=C1c1ccc(Cl)cc1	n	n
COc1ccc(-c2c3c([nH]c(=S)c2C#N)CCC3)cc1	16µM	n
CN(CCOc1ccc(-c2ccn(S(=O)(=O)c3cccc4ccccc34)n2)cc1)c1ccccn1	25µM	n
Cc1ccc(NC(=O)CSc2nc(-c3ccc(C(C)(C)C)cc3)nc3cc(=O)[nH]n23)cc1C	4µM	n
Cc1ccc2c(c1)N(C(=O)CCC(=O)NCc1cccs1)CCO2	n	n
Oc1ccc(C=Nc2ccc3ncccc3c2)c(O)c1	15.8µM	n
COc1ccc(-c2cc(C(=O)Nc3cccc(C(C)=O)c3)no2)cc1	20µM	n
CC1Cc2ccccc2N1Cc1cc(=O)n2ccsc2n1 (configuration not stated)	u	n
COc1cc(NC(=O)CC(C)S(=O)(=O)c2cc3c4c(c2)CCN4C(=O)CC3)cc(OC)c1 (configuration not stated)	n	n
O=C(NCC(c1cccnc1)N1CCc2ccccc2C1)C(=O)Nc1cccc(Cl)c1 (configuration not stated)	n	n
CCNc1oc(-c2cccc3ccccc23)nc1C#N	n	n
Cc1ccc(Cc2cnc(NC(=O)/C(C#N)=C/c3ccc(-c4ccc([N+](=O)[O-])cc4)o3)s2)cc1	2.5µM	n
Cc1cc(C(=O)CSc2nnnn2-c2ccccc2)c(C)n1-c1ccc2c(c1)OCO2	3.2µM	n
SMILES	Cruzain inh noDet	Cruzain Triton
Cc1c(CCNC(=O)c2ccc(Br)o2)sc2nc(-c3ccc(Cl)cc3)nn12	n	n
Cc1ccc(-c2ccc(C(=O)NCc3ccc(Cl)cc3)o2)c2ccccc12	25µM	u
Cc1cc(C(=O)Nc2sc3c(c2C#N)CCC(C)C3)no1 (configuration not stated)	n	n
CCCCn1c(C(C)NC(=O)c2ccccc2)nc2ccccc21 (configuration not stated)	n	n
Cc1nn(C)c2c1c(-c1ccccc1)cc(=O)n2CC(=O)Nc1ccccc1C(F)(F)F	n	n
O=C(c1ccncc1)N1CCC2(CCCN(c3ccncc3)C2)CC1	n	n
O=C(Nc1ncc(Cc2cccc(Cl)c2)s1)c1ccc([N+](=O)[O-])cc1	u	n
CCN1CCSc2ccc(C(=O)NCc3cccc(F)c3)cc21	n	n
Cc1cccc(-c2nnn3c2nc(NCc2ccccc2)c2ccccc23)c1	n	n
CC(=O)C1=C(C)NC(SCC(=O)c2ccc(C)cc2)=C(C#N)C1c1ccco1 (configuration not stated)	n	n
N#Cc1c[nH]n2c(NC3CCCC3)c(-c3ccc(Cl)cc3)nc12	u	n
CC(C)(C)OC=O	n	n
O=C(CCCc1ccccc1)NC1CC(=O)N(c2ccc(Cl)cc2)C1 (configuration not stated)	n	n
Cc1nn(C)c(C)c1CNC(=O)c1cc2n(n1)C(C(F)(F)F)CC(c1cccs1)N2 (configuration not stated)	u	n
CCOC(=O)c1ccc(-n2c(N)c(C(=O)OC)c3nc4ccccc4nc32)cc1	n	n
CCc1ccc(-n2c(SCc3ccccc3Cl)nc3[nH]ncc3c2=O)cc1	n	n

Assay outcomes as filed in PubChem.
